# In the supplement of paper PMC8728848:
# About 410 targets per protein were measured; listed, in parts, are those with the strongest signals and a random draw of the rest.
# B1: PhypaEULS3 (Physcomitrella patens) (protein)
# chain: MLPVRLHCKADPNFNLAAVPGQGPVMVPFSPNDDFQVWYKDVTMSTRVKDETGSSAFSLINKATGQALRHAPEDLAQCLLADYDSNALDQTVLWTMSEDMGQGYCCIRLASQITRNLDVFRGDKKSGGVKEGSPVITFAWKKQDNQIWKMITAILEQKLISEEDLNSAVDHHHHHH
# How the values were obtained:
# Test in all cases: glycan array binding signal (z-score within array); higher = stronger binding
# Settings in all cases: glycan notation: IUPAC condensed, linker removed
# [1] = molecular target: Fuc(a1-2)Gal(b1-4)GlcNAc(b1-3)Gal(b1-4)GlcNAc(b1-2)Man(a1-3)[Fuc(a1-2)Gal(b1-4)GlcNAc(b1-3)Gal(b1-4)GlcNAc(b1-2)Man(a1-6)]Man(b1-4)GlcNAc(b1-4)GlcNAc
# Outline: (§1)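 Glycan array data came from 3228 arrays in the Consortium for Functional Glycomics database, and only arrays with an available protein sequence were kept. Glycan names were put into IUPAC-condensed notation, and columns mapping to the same glycan were averaged. The binding signal is a within-array Z-score, averaged across arrays of one protein sequence run at different concentrations or buffers and across linkers. A negative Z-score can be read as non-binding.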
# [2] = molecular target: Fuc(a1-2)Gal3S(b1-4)GlcNAc
# Outline: as §1
# [3] = molecular target: Fuc(a1-2)Gal6S(b1-3)GlcNAc6S
# Outline: as §1
# [4] = molecular target: Fuc(a1-2)[GalNAc(a1-3)]Gal(b1-3)GlcNAc(b1-6)GalNAc
# Outline: as §1
# [5] = molecular target: Fuc(a1-3)[Gal(b1-4)]GlcNAc(b1-6)[Gal(b1-3)GlcNAc(b1-3)]Gal(b1-4)Glc
# Outline: as §1
# [6] = molecular target: Fuc(a1-3)[Gal(b1-4)]GlcNAc6S
# Outline: as §1
# [7] = molecular target: Gal(a1-3)Gal(b1-3)GlcNAc(b1-6)GalNAc
# Outline: as §1
# [8] = molecular target: Gal(a1-3)Gal(b1-4)GlcNAc(b1-3)GalNAc
# Outline: as §1
# Gal(b1-3)GlcNAc(b1-2)Man = molecular target: Gal(b1-3)GlcNAc(b1-2)Man
# Outline: as §1
# [9] = molecular target: Gal(b1-3)GlcNAc(b1-6)Gal(b1-4)GlcNAc
# Outline: as §1
# Gal(b1-3)GlcNAc6S = molecular target: Gal(b1-3)GlcNAc6S
# Outline: as §1
# [10] = molecular target: Gal(b1-3)[Neu5Ac(a2-6)]GalNAc
# Outline: as §1
# Gal(b1-4)Glc6S = molecular target: Gal(b1-4)Glc6S
# Outline: as §1
# Gal(b1-4)GlcNAc(b1-2)Man = molecular target: Gal(b1-4)GlcNAc(b1-2)Man
# Outline: as §1
# [11] = molecular target: Gal(b1-4)GlcNAc(b1-2)[Gal(b1-4)GlcNAc(b1-6)]Man(a1-6)[GlcNAc(b1-4)][Gal(b1-4)GlcNAc(b1-2)Man(a1-3)]Man(b1-4)GlcNAc(b1-4)GlcNAc
# Outline: as §1
# [12] = molecular target: Gal(b1-4)GlcNAc(b1-3)Gal(b1-3)GalNAc
# Outline: as §1
# [13] = molecular target: Gal(b1-4)GlcNAc(b1-3)Gal(b1-4)GlcNAc(b1-3)Gal(b1-4)GlcNAc(b1-3)Gal(b1-4)GlcNAc(b1-2)Man(a1-3)[Gal(b1-4)GlcNAc(b1-3)Gal(b1-4)GlcNAc(b1-3)Gal(b1-4)GlcNAc(b1-3)Gal(b1-4)GlcNAc(b1-2)Man(a1-6)]Man(b1-4)GlcNAc(b1-4)[Fuc(a1-6)]GlcNAc
# Outline: as §1
# [14] = molecular target: Gal3S(b1-4)[Fuc(a1-3)]Glc6S
# Outline: as §1
# [15] = molecular target: Gal3S(b1-4)[Fuc(a1-3)]GlcNAc6S
# Outline: as §1
# Gal4S6S(b1-4)GlcNAc = molecular target: Gal4S6S(b1-4)GlcNAc
# Outline: as §1
# Gal6S(b1-3)GlcNAc6S = molecular target: Gal6S(b1-3)GlcNAc6S
# Outline: as §1
# [16] = molecular target: GalNAc3S(b1-4)[Fuc(a1-3)]GlcNAc
# Outline: as §1
# GalNAc4S6S(b1-4)GlcNAc = molecular target: GalNAc4S6S(b1-4)GlcNAc
# Outline: as §1
# Glc(a1-4)Glc = molecular target: Glc(a1-4)Glc
# Outline: as §1
# Glc(b1-6)Glc = molecular target: Glc(b1-6)Glc
# Outline: as §1
# GlcA(b1-3)Gal = molecular target: GlcA(b1-3)Gal
# Outline: as §1
# [17] = molecular target: GlcNAc(a1-4)Gal(b1-4)GalNAc
# Outline: as §1
# [18] = molecular target: GlcNAc6S(b1-3)Gal(b1-4)GlcNAc
# Outline: as §1
# Kdn(a2-6)Gal(b1-4)GlcNAc = molecular target: Kdn(a2-6)Gal(b1-4)GlcNAc
# Outline: as §1
# [19] = molecular target: Man(a1-2)Man(a1-2)Man(a1-6)[Man(a1-3)]Man
# Outline: as §1
# [20] = molecular target: Man(a1-2)Man(a1-3)[Man(a1-2)Man(a1-6)]Man(a1-6)[Man(a1-2)Man(a1-2)Man(a1-3)]Man
# Outline: as §1
# [21] = molecular target: Man(a1-2)Man(a1-6)[Man(a1-3)]Man(a1-6)[Man(a1-2)Man(a1-2)Man(a1-3)]Man(b1-4)GlcNAc(b1-4)GlcNAc
# Outline: as §1
# [22] = molecular target: Man(a1-3)[Man(a1-6)]Man(a1-6)[Man(a1-3)]Man(b1-4)GlcNAc(b1-4)GlcNAc
# Outline: as §1
# [23] = molecular target: Man(a1-3)[Man(a1-6)]Man(b1-4)GlcNAc(b1-4)GlcNAc
# Outline: as §1
# [24] = molecular target: Neu5Ac(a2-3)Gal(b1-3)GlcNAc(b1-2)Man
# Outline: as §1
# [25] = molecular target: Neu5Ac(a2-3)Gal(b1-3)[GlcNAc(b1-6)]GalNAc
# Outline: as §1
# [26] = molecular target: Neu5Ac(a2-3)Gal(b1-3)]Neu5Ac(a2-3)Gal(b1-4)]GlcNAc
# Outline: as §1
# [27] = molecular target: Neu5Ac(a2-3)Gal(b1-4)GlcNAc(b1-3)Gal(b1-4)GlcNAc(b1-3)Gal(b1-4)GlcNAc
# Outline: as §1
# [28] = molecular target: Neu5Ac(a2-3)Gal(b1-4)GlcNAc(b1-6)GalNAc
# Outline: as §1
# Neu5Ac(a2-3)GalNAc = molecular target: Neu5Ac(a2-3)GalNAc
# Outline: as §1
# [29] = molecular target: Neu5Ac(a2-6)Gal(b1-4)GlcNAc(b1-2)Man(a1-6)[Man(a1-3)]Man(b1-4)GlcNAc(b1-4)GlcNAc
# Outline: as §1
# [30] = molecular target: Neu5Ac(a2-6)Gal(b1-4)GlcNAc(b1-3)Gal(b1-3)GlcNAc
# Outline: as §1
# [31] = molecular target: Neu5Ac(a2-6)Gal(b1-4)GlcNAc(b1-3)Gal(b1-4)GlcNAc(b1-3)Gal(b1-4)GlcNAc
# Outline: as §1
# [32] = molecular target: Neu5Ac(a2-6)Gal(b1-4)GlcNAc(b1-3)Gal(b1-4)GlcNAc(b1-3)GalNAc
# Outline: as §1
# [33] = molecular target: Neu5Ac(a2-6)Gal(b1-4)GlcNAc(b1-3)GalNAc
# Outline: as §1
# [34] = molecular target: Neu5Ac(a2-6)Gal(b1-4)GlcNAc(b1-6)[Gal(b1-3)GlcNAc(b1-3)]Gal(b1-4)Glc
# Outline: as §1
# [35] = molecular target: Neu5Ac(a2-6)GalNAc(b1-4)GlcNAc
# Outline: as §1
# [36] = molecular target: Neu5Ac(a2-8)Neu5Ac(a2-3)Gal(b1-3)GalNAc(b1-4)[Neu5Ac(a2-3)]Gal(b1-4)Glc
# Outline: as §1
# [37] = molecular target: Neu5Ac(a2-8)Neu5Ac(a2-3)[GalNAc(b1-4)]Gal(b1-4)Glc
# Outline: as §1
# [38] = molecular target: Neu5Ac(a2-8)Neu5Ac(a2-8)Neu5Ac
# Outline: as §1
# Neu5Gc(a2-6)GalNAc = molecular target: Neu5Gc(a2-6)GalNAc
# Outline: as §1
binder,measurement,setting,value
B1,glycan array binding signal (z-score),[1],0.946
same,glycan array binding signal (z-score),[2],-0.262
same,glycan array binding signal (z-score),[3],3.08
same,glycan array binding signal (z-score),[4],0.713
same,glycan array binding signal (z-score),[5],2.22
same,glycan array binding signal (z-score),[6],-0.239
same,glycan array binding signal (z-score),[7],0.611
same,glycan array binding signal (z-score),[8],3.21
same,glycan array binding signal (z-score),Gal(b1-3)GlcNAc(b1-2)Man,0.702
same,glycan array binding signal (z-score),[9],1.01
same,glycan array binding signal (z-score),Gal(b1-3)GlcNAc6S,1.42
same,glycan array binding signal (z-score),[10],-0.203
same,glycan array binding signal (z-score),Gal(b1-4)Glc6S,0.095
same,glycan array binding signal (z-score),Gal(b1-4)GlcNAc(b1-2)Man,1.11
same,glycan array binding signal (z-score),[11],-0.969
same,glycan array binding signal (z-score),[12],2.27
same,glycan array binding signal (z-score),[13],-0.557
same,glycan array binding signal (z-score),[14],0.258
same,glycan array binding signal (z-score),[15],2.66
same,glycan array binding signal (z-score),Gal4S6S(b1-4)GlcNAc,-0.245
same,glycan array binding signal (z-score),Gal6S(b1-3)GlcNAc6S,4.14
same,glycan array binding signal (z-score),[16],-0.804
same,glycan array binding signal (z-score),GalNAc4S6S(b1-4)GlcNAc,2.6
same,glycan array binding signal (z-score),Glc(a1-4)Glc,-0.811
same,glycan array binding signal (z-score),Glc(b1-6)Glc,-1.38
same,glycan array binding signal (z-score),GlcA(b1-3)Gal,-1.49
same,glycan array binding signal (z-score),[17],-1.15
same,glycan array binding signal (z-score),[18],1.26
same,glycan array binding signal (z-score),Kdn(a2-6)Gal(b1-4)GlcNAc,0.671
same,glycan array binding signal (z-score),[19],0.733
same,glycan array binding signal (z-score),[20],-0.367
same,glycan array binding signal (z-score),[21],2.25
same,glycan array binding signal (z-score),[22],-0.185
same,glycan array binding signal (z-score),[23],0.192
same,glycan array binding signal (z-score),[24],-0.422
same,glycan array binding signal (z-score),[25],3.83
same,glycan array binding signal (z-score),[26],0.062
same,glycan array binding signal (z-score),[27],0.343
same,glycan array binding signal (z-score),[28],2.29
same,glycan array binding signal (z-score),Neu5Ac(a2-3)GalNAc,-0.098
same,glycan array binding signal (z-score),[29],-0.347
same,glycan array binding signal (z-score),[30],0.4
same,glycan array binding signal (z-score),[31],0.398
same,glycan array binding signal (z-score),[32],0.528
same,glycan array binding signal (z-score),[33],0.678
same,glycan array binding signal (z-score),[34],0.339
same,glycan array binding signal (z-score),[35],0.235
same,glycan array binding signal (z-score),[36],-0.561
same,glycan array binding signal (z-score),[37],-0.005
same,glycan array binding signal (z-score),[38],-0.561
same,glycan array binding signal (z-score),Neu5Gc(a2-6)GalNAc,2.46
